Reference: PubChem BioAssay AID1159580 (chemical genetic matrix, 2015)
Among all 5,500 compounds or so, about 2,000 (36%) were called active. Roughly 18% stayed inconclusive and do not appear here. Cut-off read from the data, not from the text of the source: active = normalized growth mostly below about 0.91 (no sharp cut-off); inconclusive = no clear call, values can overlap the other calls; inactive = mostly above about 0.92. Some of the results follow.

Assay: chemical genetic growth profiling, strain panel (AID 1159580);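 note: tested at 20 µM; growth read once vehicle control cultures reached saturation at 30 °C; 1 = growth at the plate median or of vehicle wells; lower values mean less growth of the strain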
Settings: growth OD

Measured: normalized growth

CNCc1ccccc1
inactive: S. cerevisiae deletion strains, locus YJR066W, strain TOR1, hits give low values 0.978 | S. cerevisiae deletion strains, locus YKL009W, strain mrt4, hits give low values 0.999 | S. cerevisiae deletion strains, locus YKL068W, hits give low values 0.981 | S. cerevisiae deletion strains, locus YKL085W, strain MDH1 (second series), hits give low values 0.976 | S. cerevisiae deletion strains, locus YKL085W, strain MDH1, hits give low values 0.976 | S. cerevisiae deletion strains, locus YKL160W, strain elf1, hits give low values 1 | S. cerevisiae deletion strains, locus YKL190W, strain CNB1, hits give low values 0.996 | S. cerevisiae deletion strains, locus YKR001C, strain vps1, hits give low values 1.04 | S. cerevisiae deletion strains, locus YKR026C, strain gcn3, hits give low values 1.03 | S. cerevisiae deletion strains, locus YKR091W, strain srl3, hits give low values 1.02 | S. cerevisiae deletion strains, locus YLL001W, strain dnm1, hits give low values 1.02 | S. cerevisiae deletion strains, locus YLL026W, hits give low values 1.01 | S. cerevisiae deletion strains, locus YLL041C, strain sdh2, hits give low values 1.02 | S. cerevisiae deletion strains, locus YLR027C, strain aat2, hits give low values 0.997 | S. cerevisiae deletion strains, locus YLR039C, strain RIC1, hits give low values 1.01 | S. cerevisiae deletion strains, locus YLR058C, strain SHM2, hits give low values 0.973 | S. cerevisiae deletion strains, locus YLR102C, strain apc9, hits give low values 0.99 | S. cerevisiae deletion strains, locus YLR113W, strain HOG1, hits give low values 0.981 | S. cerevisiae deletion strains, locus YLR221C, strain rsa3, hits give low values 1.01 | S. cerevisiae deletion strains, locus YLR258W, strain gsy2, hits give low values 1.03 | S. cerevisiae deletion strains, locus YLR262C, strain YPT6 (second series), hits give low values 1.01 | S. cerevisiae deletion strains, locus YLR262C, strain YPT6, hits give low values 1 | S. cerevisiae deletion strains, locus YLR268W, strain sec22, hits give low values 1.03 | S. cerevisiae deletion strains, locus YLR320W, strain mms22, hits give low values 1.02 | S. cerevisiae deletion strains, locus YLR330W, strain CHS5, hits give low values 0.999 | S. cerevisiae deletion strains, locus YLR342W, strain FKS1 (second series), hits give low values 1.05 | S. cerevisiae deletion strains, locus YLR342W, strain FKS1, hits give low values 1.02 | S. cerevisiae deletion strains, locus YLR357W, strain rsc2, hits give low values 1.02 | S. cerevisiae deletion strains, locus YLR370C, strain arc18, hits give low values 1.02 | S. cerevisiae deletion strains, locus YLR371W, strain rom2, hits give low values 0.999 | S. cerevisiae deletion strains, locus YLR384C, strain iki3, hits give low values 1 | S. cerevisiae deletion strains, locus YLR418C, strain cdc73, hits give low values 0.991 | S. cerevisiae deletion strains, locus YML016C, strain PPZ1, hits give low values 0.996 | S. cerevisiae deletion strains, locus YML032C, strain rad52, hits give low values 0.949 | S. cerevisiae deletion strains, locus YML120C, strain ndi1, hits give low values 1.02 | S. cerevisiae deletion strains, locus YML124C, strain tub3, hits give low values 0.983 | S. cerevisiae deletion strains, locus YMR058W, strain fet3, hits give low values 0.97 | S. cerevisiae deletion strains, locus YMR078C, strain ctf18, hits give low values 0.987 | S. cerevisiae deletion strains, locus YMR125W, strain sto1, hits give low values 1.02 | S. cerevisiae deletion strains, locus YMR129W, hits give low values 1.02 | S. cerevisiae deletion strains, locus YMR205C, strain PFK2, hits give low values 1.03 | S. cerevisiae deletion strains, locus YMR223W, strain ubp8, hits give low values 0.969 | S. cerevisiae deletion strains, locus YMR231W, strain pep5, hits give low values 0.99 | S. cerevisiae deletion strains, locus YMR263W, strain SAP30, hits give low values 0.992 | S. cerevisiae deletion strains, locus YMR307W, strain GAS1, hits give low values 0.914 | S. cerevisiae deletion strains, locus YNL067W, strain RPL9B, hits give low values 0.984 | S. cerevisiae deletion strains, locus YNL071W, strain lat1, hits give low values 1.03 | S. cerevisiae deletion strains, locus YNL153C, strain GIM3, hits give low values 0.978 | S. cerevisiae deletion strains, locus YNL183C, strain NPR1, hits give low values 0.91 | S. cerevisiae deletion strains, locus YNL209W, strain ssb2, hits give low values 1.01 | S. cerevisiae deletion strains, locus YNL233W, strain BNI4, hits give low values 1.01 | S. cerevisiae deletion strains, locus YNL248C, strain rpa49, hits give low values 1.03 | S. cerevisiae deletion strains, locus YNL250W, strain rad50, hits give low values 0.981 | S. cerevisiae deletion strains, locus YNL271C, strain bni1, hits give low values 0.994 | S. cerevisiae deletion strains, locus YNL298W, strain CLA4, hits give low values 0.988 | S. cerevisiae deletion strains, locus YNL307C, strain MCK1, hits give low values 1.01 | S. cerevisiae deletion strains, locus YNL322C, strain KRE1 (second series), hits give low values 1.02 | S. cerevisiae deletion strains, locus YNL322C, strain KRE1, hits give low values 0.994 | S. cerevisiae deletion strains, locus YNR049C, strain mso1, hits give low values 1.02 | S. cerevisiae deletion strains, locus YNR052C, strain pop2, hits give low values 0.991 | S. cerevisiae deletion strains, locus YOL006C, strain TOP1, hits give low values 1.1 | S. cerevisiae deletion strains, locus YOL012C, strain htz1 1.52 | S. cerevisiae deletion strains, locus YOL147C, strain pex11, hits give low values 0.989 | S. cerevisiae deletion strains, locus YOR001W, strain rrp6, hits give low values 1.01 | S. cerevisiae deletion strains, locus YOR061W, strain CKA2, hits give low values 0.983 | S. cerevisiae deletion strains, locus YOR069W, strain VPS5, hits give low values 1 | S. cerevisiae deletion strains, locus YOR070C, strain gyp1, hits give low values 1.01 | S. cerevisiae deletion strains, locus YOR080W, strain dia2, hits give low values 1.02 | S. cerevisiae deletion strains, locus YOR083W, strain WHI5, hits give low values 1.01 | S. cerevisiae deletion strains, locus YOR106W, strain vam3, hits give low values 1.04 | S. cerevisiae deletion strains, locus YOR136W, strain idh2, hits give low values 0.996 | S. cerevisiae deletion strains, locus YOR144C, strain elg1, hits give low values 0.991 | S. cerevisiae deletion strains, locus YOR184W, strain ser1, hits give low values 1 | S. cerevisiae deletion strains, locus YOR231W, strain MKK1, hits give low values 0.987 | S. cerevisiae deletion strains, locus YOR265W, strain rbl2, hits give low values 1.01 | S. cerevisiae deletion strains, locus YOR270C, strain vph1, hits give low values 1.08 | S. cerevisiae deletion strains, locus YOR290C, strain snf2, hits give low values 1.02 | S. cerevisiae deletion strains, locus YOR316C, strain cot1, hits give low values 0.986 | S. cerevisiae deletion strains, locus YPL051W, strain arl3, hits give low values 1 | S. cerevisiae deletion strains, locus YPL055C, strain LGE1, hits give low values 0.993 | S. cerevisiae deletion strains, locus YPL078C, strain atp4, hits give low values 1.02 | S. cerevisiae deletion strains, locus YPL106C, strain sse1, hits give low values 1.01 | S. cerevisiae deletion strains, locus YPL240C, strain hsp82, hits give low values 1.02 | S. cerevisiae deletion strains, locus YPL241C, strain CIN2, hits give low values 0.995 | S. cerevisiae deletion strains, locus YPL256C, strain CLN2, hits give low values 0.973 | S. cerevisiae deletion strains, locus YPR119W, strain clb2, hits give low values 0.991 | S. cerevisiae deletion strains, locus YPR141C, strain kar3, hits give low values 0.975 | S. cerevisiae deletion strains, locus YPR163C, strain tif3, hits give low values 0.979 | S. cerevisiae deletion strains, locus YPR167C, strain met16, hits give low values 0.982 | S. cerevisiae deletion strains, strain wtn01, hits give low values 1.06 | S. cerevisiae strains, strain wild type, hits give low values 0.992
